Reference: PubChem BioAssay (EPA / NIEHS)
Records with an inconclusive call do not appear. The source holds several records for some structures; these can differ, active in one and inactive in another. Activity calls are given as the source filed them. How the source made its calls, unless noted: active means hit-call score of the fitted dose curve at least 0.9, where 1 is the maximum; inconclusive means response in the unintended direction; inactive means score below 0.9.

Assays:
[1] = tested on: Sodium/Iodide Symporter (NIS), SLC5A5 (gene 6528); experiment: CPHEA_Stoker_NIS_Inhibition_RAIU: CPHEA's Radioactive Iodide Uptake (RAIU) Assay for Sodium/Iodide Symporter (NIS) Inhibition, Stoker and Laws Labs (AID 2283841)
Outline: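 Iodide uptake through human NIS is measured in an engineered HEK293T line. Cells take up 125I (329pM final) for 2 hours at room temperature alongside chemicals at 0.001–100uM. Retained radioactivity is counted, and the signal is expressed against DMSO controls.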

[2] = CPHEA_Stoker_NIS_Cytotoxicity: Cytotoxicity Assessment for CPHEA's Radioactive Iodide Uptake (RAIU) Assay for Sodium/Iodide Symporter (NIS) Inhibition, Stoker and Laws Labs (AID 2283897);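 on AC50: active means loss of ATP signal versus DMSO meaning cytotoxicity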
Outline: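 ATP luminescence (Cell Titer Glo) measured viability, with loss of signal normalized to DMSO controls. Cells: hNIS-HEK293T-EPA, seeded 40 hours prior. Dosing: 0.001–100uM, 2 hours, room temperature, uptake buffer pH 7.4.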

[3] = tested on: turtle Thyroid Hormone Receptor, alpha (TRa), gene 101949057; experiment: ATG_trTRa_XSP2: Attagene TRANS-FACTORIAL Multi-Species (XSP1) HepG2 Assay for turtle Thyroid Hormone Receptor, alpha (TRa) (AID 2283834);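 further: hits raise reporter mRNA over the DMSO baseline so AC50 marks activators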
Outline: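 Gain-of-signal reporter transcription measured in transiently transfected HepG2 at 24 h post-dose. Fluorescent RT-PCR products were resolved by capillary electrophoresis and compared with DMSO vehicle.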

[4] = ATG_M_61_XSP2: Attagene TRANS-FACTORIAL Multi-Species (XSP2) HepG2 Assay for M61 Transcription Factor (Internal Marker) (AID 2283835; active means hit-call score of the fitted dose curve at least 0.9, where 1 is the maximum; inactive means score below 0.9;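 further: reporter mRNA of an internal background marker read by RT-PCR and capillary electrophoresis; active means a rise in signal above the DMSO baseline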)
Outline: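 HepG2 cells transiently transfected with multiple GAL4-UAS reporter units; 3 nM 6-alpha-fluorotestosterone and 1.5 nM norgestrel present to stimulate androgen receptor. After 24 h compound exposure, reporter mRNA measured by RT-PCR and capillary electrophoresis fluorescence, gain-of-signal versus DMSO baseline.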

[5] = target: zebrafish Thyroid Hormone Receptor beta (TRb), thrb (gene 30607) (UniProt Q9PVE4); experiment: ATG_zfTRb_XSP2: Attagene TRANS-FACTORIAL Multi-Species (XSP1) HepG2 Assay for zebrafish Thyroid Hormone Receptor beta (TRb) (AID 2283836)
Outline: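 Human liver HepG2, transient MRTU transfection (NR-Gal4 chimeras, GAL4-UAS reporters); 24 h compound exposure; total RNA → oligo(dT) RT → PCR → 6-FAM label → HpaI cut → CE fluorescence. DMSO = negative control/baseline.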

[6] = target: human Thyroid hormone Receptor alpha (TRa), THRA (gene 7067) (UniProt P10827); experiment: ATG_hTRa_XSP2: Attagene TRANS-FACTORIAL Multi-Species (XSP2) HepG2 Assay for human Thyroid hormone Receptor alpha (TRa) (AID 2283838)
Description: (§1) ATG_XSP2_multi-species_TRANS is a cell-based, multiplexed assay created by modifying the existing Attagene TRANS-FACTORIAL system to include a panel of nuclear receptors from some or all the following species: human (Homo sapiens), mouse (Mus musculus), frog (Xenopus laevis), zebrafish (Danio rerio), chicken (Gallus gallus), and turtle (Chrysemys picta). The ECOTOX-FACTORIAL format uses HepG2, a human liver cell line, with measurements taken at 24 hours after chemical dosing in a 24-well plate. Xsp2 included 3 nM 6-alpha-fluorotestosterone and 1.5 nM norgestrel to stimulate the androgen receptor.ATG_hTRa_XSP2 is one of 29 assay components measured or calculated from the ATG_XSP2_multi-species_TRANS assay. It is designed to make measurements of mRNA induction, a form of inducible reporter, as detected with fluorescence intensity signals by Reverse transcription polymerase chain reaction (RT-PCR) and Capillary electrophoresis technology.The assay endpoint ATG_hTRa_XSP2 was analyzed in the positive analysis fitting direction relative to DMSO as the negative control and baseline of activity. Using a type of inducible reporter, measures of mRNA for gain-of-signal activity can be used to understand the reporter gene at the transcription factor-level as they relate to the gene TR. Furthermore, this assay endpoint can be referred to as a primary readout, because this assay has produced multiple assay endpoints where this one serves a reporter gene function. To generalize the intended target to other relatable targets, this assay endpoint is annotated to the nuclear receptor intended target family, where the subfamily is non-steroidal.
(§2) Human liver HepG2 cells are transiently transfected with multiple reporter transcription units (MRTUs) in 6-well plates using FuGene 6 reagent (Roche; 3 ml FuGene/1 mg DNA). The MRTU constructs are regulated by a cis-regulating element (promoter). […] A major difference between the CIS and TRANS system is that in CIS activities of endogenous TFs are measured, whereas the TRANS assay evaluates changes in activities of exogenous, chimeric NR-Gal4 proteins. […] At the end of 24 hour incubation, total RNA was isolated using TriZol reagent (Invitrogen). The isolated RNA is then reverse-transcribed using oligo(dT) primer and Mo-MLV reverse transcriptase (Invitrogen) with DNAse I (Ambion) treatment for 30 min. The one-tenth of the produced cDNA was amplified by PCR using Taq DNA polymerase (Invitrogen) and two reporter sequence-specific primers. The PCR products were fluorescently labeled by primer extension with 6-arboxyfluorescein (6-FAM) 5'-labeled reporter sequence-specific primer (2 min at 95 C, 20 s at 68 C and 10 min at 72 C) and these products were digested with 5U of HpaI (New England Biolabs) for 2h at 37 C. The fragments were purified using Qiaquick PCR columns (Qiagen), analyzed on an ABI 3130xL genetic analyzer (Applied Biosystems) with peak positions identified by using a set of X-rhodamine (ROX)-labeled MapMarker1000 molecular weight standards (BioVentures). The raw capillary electrophoresis data was processed using Attagraph software (Attagene).

[7] = target: frog Thyroid hormone Receptor alpha (TRa), thra-a (gene 397942) (UniProt P15204); experiment: ATG_frTRa_XSP2: Attagene TRANS-FACTORIAL Multi-Species (XSP2) HepG2 Assay for frog Thyroid hormone Receptor alpha (TRa) (AID 2283839)
Description: as §1, with “receptor.ATG_frTRa_XSP2” for “receptor.ATG_hTRa_XSP2”, “ATG_frTRa_XSP2” for “ATG_hTRa_XSP2”
as §2

[8] = target: human Thyroid hormone Receptor beta (TRb), THRB (gene 7068) (UniProt P10828); experiment: ATG_hTRb_XSP2: Attagene TRANS-FACTORIAL Multi-Species (XSP2) HepG2 Assay for human Thyroid hormone Receptor beta (TRb) (AID 2283840);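 further: actives raise reporter mRNA so potency reflects agonist-like gain of signal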
Outline: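 In this cell-based multiplex, HepG2 liver cells carrying transfected GAL4-UAS reporter constructs are exposed to chemical for 24 hours, then reporter transcripts are measured by RT-PCR with capillary electrophoresis, scored as gain of signal against DMSO.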

[9] = CEETOX_H295R_11DCORT_noMTC: CeeTox H295R High-throughput Steroidogenesis Assay for 11-Deoxycortisol (11DCORT), maximum tolerated concentration (MTC) filtered results only (AID 2283911; active means hit-call score of the fitted dose curve at least 0.9, where 1 is the maximum; inactive means score below 0.9); settings: actives raise or lower the signal
Outline: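 Readout is 11-deoxycortisol in culture medium by reverse-phase HPLC with MS/MS, after 48 h chemical treatment of forskolin-primed H295R cells. Values are relative to DMSO and unfiltered for cytotoxicity.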

Chain of human Thyroid hormone Receptor alpha (TRa), THRA (gene 7067) (P10827 whole entry, looked up): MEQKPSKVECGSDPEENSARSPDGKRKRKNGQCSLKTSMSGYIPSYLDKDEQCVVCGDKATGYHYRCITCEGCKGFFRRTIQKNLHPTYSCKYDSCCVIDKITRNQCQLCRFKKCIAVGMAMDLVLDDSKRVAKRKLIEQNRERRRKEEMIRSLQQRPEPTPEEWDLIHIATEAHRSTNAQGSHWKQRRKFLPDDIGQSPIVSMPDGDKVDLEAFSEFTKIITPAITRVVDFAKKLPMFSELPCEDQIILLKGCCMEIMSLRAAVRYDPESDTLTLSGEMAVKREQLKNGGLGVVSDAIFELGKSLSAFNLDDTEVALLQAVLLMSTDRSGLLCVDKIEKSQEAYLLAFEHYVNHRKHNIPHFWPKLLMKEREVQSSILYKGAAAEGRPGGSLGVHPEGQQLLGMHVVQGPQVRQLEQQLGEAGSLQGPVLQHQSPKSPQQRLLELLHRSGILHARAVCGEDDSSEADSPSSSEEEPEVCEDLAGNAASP
Chain of frog Thyroid hormone Receptor alpha (TRa), thra-a (gene 397942) (P15204 whole entry, looked up): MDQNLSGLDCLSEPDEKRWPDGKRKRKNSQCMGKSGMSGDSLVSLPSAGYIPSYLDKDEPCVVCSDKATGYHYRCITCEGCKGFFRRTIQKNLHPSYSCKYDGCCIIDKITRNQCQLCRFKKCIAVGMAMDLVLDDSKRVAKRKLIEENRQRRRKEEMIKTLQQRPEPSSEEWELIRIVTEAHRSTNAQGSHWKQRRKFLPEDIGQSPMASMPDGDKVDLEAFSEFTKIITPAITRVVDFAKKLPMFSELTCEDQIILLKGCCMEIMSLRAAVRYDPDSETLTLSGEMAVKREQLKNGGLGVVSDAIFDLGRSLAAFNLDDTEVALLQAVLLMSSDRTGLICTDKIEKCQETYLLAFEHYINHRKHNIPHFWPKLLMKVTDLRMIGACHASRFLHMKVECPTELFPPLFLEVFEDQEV
Chain of zebrafish Thyroid Hormone Receptor beta (TRb), thrb (gene 30607) (Q9PVE4 whole entry, looked up, the tested form may be a part): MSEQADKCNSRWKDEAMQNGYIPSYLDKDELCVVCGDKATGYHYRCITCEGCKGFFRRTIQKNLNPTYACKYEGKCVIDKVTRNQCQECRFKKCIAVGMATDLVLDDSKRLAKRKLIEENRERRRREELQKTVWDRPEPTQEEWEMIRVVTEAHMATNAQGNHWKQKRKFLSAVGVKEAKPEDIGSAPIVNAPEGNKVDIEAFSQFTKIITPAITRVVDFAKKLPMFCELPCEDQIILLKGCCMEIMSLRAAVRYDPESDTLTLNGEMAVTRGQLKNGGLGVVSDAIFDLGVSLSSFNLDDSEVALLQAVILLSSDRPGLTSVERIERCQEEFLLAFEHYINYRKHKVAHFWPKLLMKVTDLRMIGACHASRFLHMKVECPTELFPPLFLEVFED
Chain of human Thyroid hormone Receptor beta (TRb), THRB (gene 7068) (P10828 whole entry, looked up, the tested form may be a part): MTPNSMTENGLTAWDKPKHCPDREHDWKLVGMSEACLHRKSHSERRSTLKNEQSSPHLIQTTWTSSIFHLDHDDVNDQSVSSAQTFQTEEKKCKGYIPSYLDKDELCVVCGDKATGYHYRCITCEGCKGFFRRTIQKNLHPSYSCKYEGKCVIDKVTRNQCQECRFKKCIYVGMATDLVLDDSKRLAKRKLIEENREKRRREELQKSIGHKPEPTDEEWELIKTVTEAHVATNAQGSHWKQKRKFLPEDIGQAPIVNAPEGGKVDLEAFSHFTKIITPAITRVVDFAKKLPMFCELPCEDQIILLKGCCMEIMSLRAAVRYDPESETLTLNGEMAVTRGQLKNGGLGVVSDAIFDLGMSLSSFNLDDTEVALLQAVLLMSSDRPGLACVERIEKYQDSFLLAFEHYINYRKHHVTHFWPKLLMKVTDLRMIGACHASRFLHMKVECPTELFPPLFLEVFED

N#CS
AC50 [1]: 6.43 µM (active) | outcome [2]: inactive

CC1(C)[C@H](C(=O)O[C@H](C#N)c2cccc(Oc3ccccc3)c2)[C@@H]1/C=C(\Cl)C(F)(F)F
outcome [1]: inactive

O=C1c2ccccc2C(=O)C1C(=O)C(c1ccccc1)c1ccc(Cl)cc1 (configuration not stated)
outcome [1]: inactive | outcome [2]: inactive

CCCCCCCCCCCCOS(=O)(=O)O
outcome [1]: inactive | outcome [2]: inactive

CCC[CH2][Sn]([CH2]CCC)([CH2]CCC)[CH2]CCC
outcome [1]: inactive | outcome [2]: inactive

CC(O)(CS(=O)(=O)c1ccc(F)cc1)C(=O)Nc1ccc(C#N)c(C(F)(F)F)c1 (configuration not stated)
outcome [3]: inactive | outcome [4]: inactive | outcome [5]: inactive | outcome [6]: inactive | outcome [7]: inactive | AC50 [8]: 155 µM (active) | outcome [8]: inactive | AC50 [1]: 9.92 µM (active) | AC50 [2]: 88.7 µM (active)

O=S1OC[C@@H]2[C@H](CO1)[C@]1(Cl)C(Cl)=C(Cl)[C@@]2(Cl)C1(Cl)Cl (some centres not stated)
outcome [1]: inactive | outcome [2]: inactive

OC[P+](CO)(CO)CO
AC50 [9]: 6.54 µM (active)

CC(=Cc1ccccc1)[N+](=O)[O-]
outcome [1]: inactive | outcome [2]: inactive

CC(C)(C)c1ccccc1O
outcome [2]: inactive

CCOP(=S)(OCC)O/N=C(\C#N)c1ccccc1
outcome [3]: inactive | outcome [4]: inactive | outcome [5]: inactive | outcome [6]: inactive | outcome [7]: inactive | outcome [8]: inactive | outcome [1]: inactive | outcome [2]: inactive

Oc1c(Br)cc(Br)cc1Br
outcome [1]: inactive | outcome [2]: inactive

Cc1cc(Cl)ccc1OC(C)C(=O)O (configuration not stated)
outcome [1]: inactive

CCOCn1c(-c2ccc(Cl)cc2)c(C#N)c(Br)c1C(F)(F)F
AC50 [1]: 0.616 µM (active) | outcome [2]: inactive

c1cc[c]([Sb]([c]2ccccc2)[c]2ccccc2)cc1
outcome [9]: inactive

CCCSP(=S)(OCC)Oc1ccc(SC)cc1 (configuration not stated)
outcome [1]: inactive | outcome [2]: inactive

CCC[CH2][Sn]([Cl])([Cl])[CH2]CCC
AC50 [1]: 3.24 µM (active) | outcome [2]: inactive
